High-throughput results deposited in PubChem BioAssay by several laboratories.
A selection: hits, their analogues and other compounds. The true share with any hit is near 3.1%.
Rin1-Abl PPI inh – blocks binding of human Rin1 to Abl | P00519+Q13671 | TR-FRET Rin1/Abl binding, biochemical | inhibition, % at 7.35 µM | hit rate 0.4% among 360,000 | AID 588664; in the data active = inhibition above about 5%, passing the limit was not always enough
LEDGF integ inh – blocks HIV-1 LEDGF/p75-dependent DNA integration; TR-FRET IN-LEDGF/p75 DNA integration, Eu/Cy5; inhibition, % at 3.7 µM; hit rate 0.64% among 370,000; AID 743269;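 active = inhibition above the screen-wide mean plus 3 SD, cut at about 13% in these data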;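 also: signal is the Cy5 over europium emission ratio at 671 and 618 nm; 0% = plate median of compound wells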
Neddyl block – cullin neddylation inhibition | P61081+Q13564 | AID 651699 | hit rate 0.58% among 360,000 | calls only at 25 µM | TR-FRET cullin neddylation, biochemical; in the data active = inhibition above about 36%
Target sequence (P61081 whole entry, looked up): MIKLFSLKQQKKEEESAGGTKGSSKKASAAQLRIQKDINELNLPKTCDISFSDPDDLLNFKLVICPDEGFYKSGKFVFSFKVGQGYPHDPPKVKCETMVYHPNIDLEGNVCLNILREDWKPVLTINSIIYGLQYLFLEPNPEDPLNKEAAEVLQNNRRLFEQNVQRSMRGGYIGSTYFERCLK
Target sequence (Q13564 whole entry, looked up): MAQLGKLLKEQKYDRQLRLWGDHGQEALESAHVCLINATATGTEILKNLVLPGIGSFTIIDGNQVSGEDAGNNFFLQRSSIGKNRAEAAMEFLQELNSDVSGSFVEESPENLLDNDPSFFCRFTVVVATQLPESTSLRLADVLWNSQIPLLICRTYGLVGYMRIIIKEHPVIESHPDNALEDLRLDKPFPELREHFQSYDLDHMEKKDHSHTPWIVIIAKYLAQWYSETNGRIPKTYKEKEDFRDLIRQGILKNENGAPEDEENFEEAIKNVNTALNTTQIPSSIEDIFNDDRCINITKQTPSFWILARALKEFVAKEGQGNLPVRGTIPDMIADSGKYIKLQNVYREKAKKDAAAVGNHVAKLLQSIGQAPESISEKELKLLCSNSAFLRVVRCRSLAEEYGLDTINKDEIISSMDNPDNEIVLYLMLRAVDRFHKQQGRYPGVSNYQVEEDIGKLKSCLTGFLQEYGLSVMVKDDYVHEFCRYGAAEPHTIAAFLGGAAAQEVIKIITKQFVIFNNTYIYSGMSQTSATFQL
MBD2 inh – MBD2-methylated oligo binding inhibition; Q9UBB5; TR-FRET, MBD2 binding to methylated oligonucleotide; inhibition, % at 4.4 µM; hit rate 0.31% among 370,000; in the data active = inhibition above about 13%
KLK7 zymogen act – activators of human kallikrein-7 zymogen; AID 652039; activation, % at 7 µM; P49862; purified proKLK7, EDANS-DABCYL substrate fluorescence; 100% is mature enzyme control, 0% vehicle; hit rate 0.9% among 370,000;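 active = activation above the mean of all tested compounds plus 3 SD, computed per campaign excluding outliers beyond control limits, cut at about 13% in these data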
UHRF1 binding – human UHRF1 methylated DNA binding inhibitors; UHRF1 binding to methylated oligo, TR-FRET; hit rate 0.75% among 370,000; inhibition, % at 4.4 µM; Q96T88; in the data active = inhibition above about 21%;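 also: UHRF1 SRA domain binding a hemimethylated CpG hairpin DNA probe; 0% = median of test compound wells and 100% = reference inhibitor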
KLK7 act conf – confirmation of human kallikrein-7 zymogen activators; shares compounds with KLK7 zymogen act; purified proKLK7, EDANS-DABCYL substrate fluorescence; scaled: vehicle 0, mature enzyme 100; activation, % at 7 µM; hit rate 68% among 3,200;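 active = activation, as change over the incubation, above the mean of all tested compounds plus 3 SD, cut at about 13% in these data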
EDANS interfere – optically interferes with EDANS-DABCYL signal, flagging KLK7 hits | activation, % at 7 µM | AID 686952 | EDANS-DABCYL substrate fluorescence interference, no enzyme, 4 h; solvent 0%, active enzyme control 100% | shares compounds with KLK7 zymogen act | hit rate 80% among 3,200;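 active = activation above the all-compound mean plus 3 SD, ignoring values outside control-based bounds, cut at about 4.8% in these data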;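 also: value is the 4 h activation minus the activation read at time zero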
K7 EDANS ctr – optically interferes with EDANS-DABCYL fluorescence, kallikrein-7 activator counter-screen; shares compounds with KLK7 zymogen act; EDANS-DABCYL peptide fluorescence interference, no enzyme; EC50, µM; hit rate 20% among 250; AID 720493;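 active = compounds that raise the fluorescence signal in this interference counterscreen, with EC50 at or below 10 µM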;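 also: intact quenched peptide substrate alone read at 355 nm excitation and 520 nm emission; signal is fluorescence gain from T0 to T4 after four hours at room temperature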
* marks the source's active call; other numbers are inactive results; i = inactive; x = no result given; + = active, no number.

SMILES	Rin1-Abl PPI inh	LEDGF integ inh	Neddyl block	MBD2 inh	KLK7 zymogen act	UHRF1 binding	KLK7 act conf	EDANS interfere	others
CC(=O)N1C[C@H]2CON(C)[C@H]2C[C@H]1c1ccccc1Br	-0.3	4.2	i	-0.3	-0.1	-1.9	x	x
CC(C)N(C(=O)[C@H]1CC(CC(=O)NCc2ccco2)C(=O)N2CCc3c([nH]c4ccccc34)[C@]12C)C(C)C (some centres not stated)	-2.9	2.6	i	-5.2	1.2	-1.2	x	x
O=C(c1cnn2c(C(F)(F)F)cc(-c3cccs3)nc12)N1CCN(Cc2ccccc2)CC1	-3.0	-3.2	i	3.1	-5.9	1.0	x	x
O=C(Cc1cc(=O)oc2cc(O)ccc12)NC(Cc1ccc(Cl)cc1)C(=O)O (configuration not stated)	4.2	4.2	i	4.9	45.7*	5.1	65.0*	68.0*
COC(=O)c1cc2c(s1)-c1cc(F)ccc1OC2	2.4	0.5	x	10.8	-34.6	3.9	x	x
FC(F)(F)c1cc(-c2cccs2)nc2ncnn12	-2.4	0.4	x	0.1	19.2*	2.8	66.9*	65.5*
C=CCOC(=O)COc1ccc2c(C)c(CC)c(=O)oc2c1	-2.4	-0.4	x	-3.2	27.4*	-0.8	11.2	13.1*
COc1nc(N=C(N)N)nc2ccc(C)cc12	x	0.2	x	2.7	17.3*	0.7	5.6	9.5*
CCN(CC(=O)Nc1ccc(OC)cc1)C(=O)c1ccc(N2CCCC2=O)cc1	-0.3	2.1	i	1.7	-0.4	4.5	x	x
Cc1c(C)c2ccc(O)c(CN3CCCC3)c2oc1=O	-3.4	2.7	x	-6.0	61.0*	-2.5	64.1*	65.5*
Cc1cc(OCC(O)CN2CCc3ccccc3C2)ccc1Cl (configuration not stated)	-2.8	-0.2	i	-1.9	-0.2	-1.1	x	x
O=C1/C(=C/c2cccnc2)Oc2cc(OS(=O)(=O)c3ccccc3)ccc21	0.8	x	i	x	x	x	x	x
CC1(C)OC(=O)C2=C(C[C@@H](CCc3ccccc3)O[C@H]2CCc2cccc(Cl)c2)O1	x	-1.9	i	-2.6	0.6	-1.7	x	x
CC(C)CN1C(=O)C[C@]2(C(=O)N(C)c3ccc(NC(=O)c4cc(F)ccc4F)cc32)C1c1ccccc1 (some centres not stated)	x	0.4	x	7.5	0.5	11.4	x	x
Cc1cccc(CN2[C@H](CO)C=CS2(=O)=O)c1	-0.2	-1.6	i	-2.3	0.1	1.4	x	x
Cc1cc(C)cc(N2C(=O)C=CC2=O)c1	1.5	3.9	i	-5.3	0.3	0.6	x	x
Cc1c(O)ccc(C(=O)CN2CCN(c3ccccc3F)CC2)c1O	0.6	x	i	x	x	x	x	x
CN(C)Cc1cc(C(C)(C)C)cc(C(C)(C)C)c1O	-1.6	2.5	i	-2.7	-0.4	0.7	x	x
CCCc1cc(=O)oc2cc(C)cc(OCC(=O)N3CCC(C(=O)O)CC3)c12	-1.6	3.5	x	1.1	15.8*	0.1	13.0*	15.6*
Cc1cccc(-n2c(O)c(C=Nc3ccccc3)c3ccccc3c2=O)n1	-1.8	1.9	i	-6.2	16.9*	-10.8	15.1*	16.3*
O=C(O)CCc1nn2cc(-c3ccccc3)nc2[nH]c1=O	-2.9	1.5	x	-1.3	55.9*	3.1	72.4*	81.1*
CCCn1cnc2c(=S)nc(N)[nH]c21	-3.3	-4.0	i	-1.2	0.1	1.5	x	x
Cc1ccccc1NC(=O)Nc1ccc2c(c1)C(=O)N(C)[C@H]1CC[C@H](CC(=O)NCC3CC3)O[C@@H]1CO2	x	7.5	x	8.8	-0.5	5.8	x	x
COc1cc(-c2cc(C(=O)Nc3cc(S(=O)(=O)N4CCOCC4)ccc3C)c3ccccc3n2)cc(OC)c1OC	0.3	-1.2	i	-2.1	211.0*	-0.1	232.9*	315.7*
CCCCn1c(=NC(=O)c2ccco2)c(C(=O)OCC)cc2c(=O)n3cccc(C)c3nc21	-9.5	-1.6	x	-7.0	18.1*	5.7	2.4	-0.9
SMILES	Rin1-Abl PPI inh	LEDGF integ inh	Neddyl block	MBD2 inh	KLK7 zymogen act	UHRF1 binding	KLK7 act conf	EDANS interfere	others
CS(=O)(=O)NN1C(=O)c2ccccc2NC1c1cccc(O)c1 (configuration not stated)	0.1	-0.2	x	0.7	62.9*	2.0	17.1*	18.7*
COc1ccc(-c2cc(C(=O)Nc3ccc(S(N)(=O)=O)cc3)c3ccccc3n2)cc1OC	2.5	-3.4	x	6.0	131.0*	1.0	77.1*	94.7*
Cc1nccn1CC(=O)N/N=C/c1ccccc1O	-6.5	-0.2	x	-1.3	-166.8	1.7	x	x
CCCc1cc(NCC2CCCO2)n2c(nc3ccccc32)c1C#N (configuration not stated)	0.3	0.2	x	-1.2	17.4*	-0.3	-53.9	-54.2
N#Cc1c(=O)c2nc(NCc3ccccc3)ncc2n2ccccc12	-6.6	43.7*	x	-4.4	18.9*	-11.6	23.6*	25.7*
CN(Cc1cnc2nc(N)nc(N)c2n1)c1ccc(C(=O)N[C@@H](CCC(=O)O)C(=O)O)cc1	2.6	0.4	x	-4.7	17.9*	-2.5	-9.1	-12.6
COc1cccc2[nH]c3c(Cl)ncnc3c12	-1.5	10.0	x	-3.1	17.3*	0.3	31.5*	31.3*
CC1CCN(S(=O)(=O)c2ccc(NC(=O)C3CCCCC3C(=O)O)cc2)CC1 (configuration not stated)	5.4	x	i	x	x	x	x	x
Nc1ccc(C(=O)N/N=C/c2cn(Cc3ccccc3F)c3ccccc23)cc1	2.9	-0.9	i	3.9	-1.4	-0.7	x	x
COc1ccccc1C(=O)Nc1ccc(C(=O)N2CCCC2)cc1	7.5	0.8	i	-2.8	0.3	-4.9	x	x
CC[C@@H]1C(c2ccccc2)=NN(c2ccccc2)[C@H]1C(=O)N1CCOC1=O	-1.0	0.9	+	-4.2	186.8*	-2.2	161.1*	131.2*
CCc1ccc(S(=O)(=O)Nc2ccc(-c3nc4cccnc4s3)cc2)s1	-2.9	2.0	x	-5.6	-33.0	-1.6	x	x
Cn1c(SCC(=O)Nc2nccs2)nnc1-c1ccccn1	2.0	-2.0	i	-0.7	0.6	-1.3	x	x
COc1ccccc1CCC(=O)OCC(=O)Nc1ccc2[nH]c(=O)[nH]c2c1	2.5	2.1	i	-2.4	-0.7	-1.4	x	x
CCN(CC)CCN1C(=O)c2ccccc2NC1c1ccc(Br)cc1 (configuration not stated)	2.5	-1.3	x	1.6	60.8*	1.6	12.3	23.2*
CCC(C)NC(=O)c1cc2cc3ccc(OC)cc3nc2o1 (configuration not stated)	0.5	-3.2	x	1.4	39.9*	-4.2	44.0*	63.1*
